According to PubChem BioAssay AID2540 (Sanford-Burnham Center for Chemical Genomics, 2010):
Hit rate of the full screen: of about 330,000 compounds, about 4,100 (1.2%) were called active. The entries come from a sample that favours actives as a whole. Unmarked numbers belong to inactive results. Cut-off read from the data, not from the text of the source: active = inhibition above about 50%; inactive = the rest.

Biological target: Sentrin-specific protease 8 (Homo sapiens) (UniProt Q96LD8)
Test: blockers of human SENP8 peptidase activity – biochemical, luminescence, primary screen (AID 2540)
Details: purified SENP8, Z-RLRGG-aminoluciferin cleavage, at 10 µM, active compounds read high

Chain of Sentrin-specific protease 8 (Homo sapiens) (Q96LD8 whole entry, looked up): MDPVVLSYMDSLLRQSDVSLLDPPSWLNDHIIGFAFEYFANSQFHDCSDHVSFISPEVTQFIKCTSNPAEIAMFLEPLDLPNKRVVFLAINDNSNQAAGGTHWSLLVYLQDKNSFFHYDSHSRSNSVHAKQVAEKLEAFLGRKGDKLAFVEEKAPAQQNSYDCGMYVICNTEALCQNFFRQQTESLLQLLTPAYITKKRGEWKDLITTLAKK

SMILES	inhibition
Cc1ccc(C(=O)NNC2=Nc3cc([N+](=O)[O-])ccc3OC2)cc1	-6.4%
CSc1nnc2ccc(-c3ccc(C)cc3)nn12	-14.2%
COc1ccccc1N=Cc1c(O)c2ccccc2oc1=O	58.3% (active)
O=C(CN1CCN(c2ccccc2F)CC1)c1ccc2c(c1)OCO2	-9.99%
COc1cccc(C(=O)NNC(=O)c2cccc(F)c2)c1	-1.03%
Cc1ccc(Nc2nc(C)cc(C)c2C(N)=O)cc1	5.13%
CCN1C(=O)c2cccc3c(S(=O)(=O)Nc4ccccc4O)ccc1c23	6.13%
Cc1cc(N2CCOCC2)nc(-c2ccc(Br)cc2)n1	-13.3%
O=C(CN(c1ccccc1)S(=O)(=O)c1ccc(Cl)cc1)Nc1ccccc1C(=O)N1CCCC1	2.45%
COc1ccc(-c2noc(CNC(=O)C(C)Oc3ccccc3)n2)cc1 (stereo not given)	-0.358%
O=C1c2ccccc2C(=O)N1Cc1cc(-c2ccccc2Cl)no1	2.3%
CCOc1c2ccc(C(=O)NC3CCCc4ccccc43)cc2nn1CC (stereo not given)	-8.27%
Cc1ccsc1C(=O)N/N=C/c1ccc([N+](=O)[O-])cc1	73.3% (active)
Cc1ccc(/C=N/NC(=S)NC2CCCCC2)o1	-5.05%
CCOC(=O)c1sc(N(Cc2ccccc2)C(=O)CN2C(=O)CN(C)C2=O)nc1C	5.69%
Cc1ccccc1NCC(=O)N/N=C\c1ccc([N+](=O)[O-])s1	33%
COc1ccc(C2=NOC(COC(=O)c3ccc4ccccc4n3)C2)cc1 (stereo not given)	-6.73%
COc1ccc(CNc2c(CO)cnc3c2cnn3C)cc1	3.66%
Cc1ccc(NC(=O)c2cc(-c3ccccc3O)n[nH]2)cc1C	-13.8%
O=C(NCCCN1CCOCC1)c1cnn2c(-c3ccccc3)cc(-c3ccccc3)nc12	-0.117%
O=C(Nc1ccc2ccccc2c1)/C(=C\c1ccc2c(c1)OCO2)NC(=O)c1ccco1	10.3%
Cc1cccc(NC(=O)Nc2ccc3c(c2)OCO3)n1	13.3%
CC(C)c1ccc(C(=O)OC2CCOC2=O)cc1 (stereo not given)	2.09%
O=C(Nc1cccc([N+](=O)[O-])c1)c1ccc2c(c1)OCO2	59.1% (active)

SMILES	inhibition
Cc1cc(NC(=O)c2ccc(F)cc2)ccc1NC(=O)c1ccco1	55.5% (active)
O=C(C[C@@H]1C/C=C\CCC(=O)OC[C@@H]2CCCN2C1=O)NCCO	-14.7%
CCOc1nnc(C)c2c(C)n(-c3cccc(Cl)c3)nc12	8.66%
COc1cc(/C=N/NC(=O)CCc2n[nH]c(=O)[nH]c2=O)ccc1O	1.52%
Cc1nn(CC(=O)Nc2ccc(F)cc2)c(=O)c2ccccc12	1.21%
O=C(COC(=O)/C=C/c1cn(-c2ccccc2)nc1-c1cccnc1)Nc1ccc(Cl)cc1Cl	-4.08%
CC1=C2C(=O)OC(c3ccoc3)C2(C)CCC1 (stereo not given)	-1.03%
CC(=O)N1CC(C)c2scc(C)[n+]2-c2ccccc21 (stereo not given)	0.506%
O=C(CSc1ncnc2c1nnn2Cc1ccc(F)cc1)NC1CCCC1	-8.4%
O=C(/C=C/c1ccco1)NC(=S)Nc1ccccc1Br	-6.97%
COc1cc(/C=C2\Oc3ccc(C#Cc4ccc(O)cc4)cc3C2=O)cc(OC)c1	5.28%
COc1cccc(/C=N\Nc2nncc(-c3ccccc3)n2)c1	-14.9%
Cc1ccc(C(c2nnnn2CS(=O)(=O)c2ccc(C)cc2)N2CCC(C)CC2)cc1 (stereo not given)	4.98%
Clc1ccc(Nc2ccc3ccccc3n2)cc1	82.3% (active)
CC(C)CC(=O)NC(=S)Nc1ccc(F)cc1F	3.9%
CCCCCc1ccc(-c2ccc(C(=O)O)cc2)nc1	92.4% (active)
O=C(COc1ccc2c(c1)CCC2)N1CCN(c2ccc(F)cc2)CC1	-17.5%
O=C(Nc1nnc(S(=O)(=O)N2CCOCC2)s1)c1cccc(Br)c1	6.23%
CC(C)Cn1c(SCC(=O)Nc2ccc(Cl)cc2F)nc(O)cc1=O	0.222%
CSC1=N/C(=C\C=C\c2cccs2)C(=O)S1	53.6% (active)
COc1ccccc1OCC(=O)O/N=C(\N)c1ccccn1	-6.27%
COc1ccc(Nc2nc(-c3ccccc3)cs2)cc1	82.8% (active)
CN1CCN(Cc2nc3cc(NC(=O)COc4ccc([N+](=O)[O-])cc4)ccc3n2C)CC1	0.315%
CS(=O)(=O)Nc1cccc(-c2cn3ccccc3n2)c1	-1.75%

SMILES	inhibition
O=C(Nc1ccccc1F)c1ccc2c(c1)OCO2	65.2% (active)
O=C(Nc1ccccc1)OCc1cn(-c2ccc(Cl)cc2)nn1	-2.31%
CC(=O)c1cccc(NC(=O)c2cc(C)nn2-c2ccccc2)c1	-2.45%
Cn1cc(-c2ccccc2)cc(C#N)c1=O	3.36%
Cc1cc(N/C=C\C(=O)c2ccc(Cl)c(Cl)c2)no1	-16.9%
O=C(Nc1ccc2c(c1)CCC2)c1ccc(Br)s1	61.5% (active)
O=C(CSC(=S)N1CCOCC1)c1cc(Br)cc(Br)c1O	-4.17%
CCN1CC=C2C(C#N)=C(N)C(C#N)(C#N)[C@H](c3ccoc3)[C@H]2C1	50.7% (active)
CC(C)Oc1ccc(Oc2ccc(C(F)(F)F)cn2)cc1	-8.39%
N/C(=N\OC(=O)CCC1CCCCC1)c1ccccn1	70.6% (active)
COc1ccc(C(=O)Nc2cc(C)ccc2NC(=O)COc2ccccc2)cc1	-2.67%
COC(=O)CNC(c1ccccc1Cl)c1cc(Br)ccc1NC(=O)CCN1CCOCC1 (stereo not given)	-4.92%
Cc1cc(/C=N/NC(N)=O)c(C)n1C1CCCCC1	-15.2%
COc1ccc(C(=O)Nc2ccc3nc(N4CCCCC4)cc(C)c3c2)cc1OC	1.68%
Cc1cccc(Nc2nc(-c3ccccc3)cs2)n1	81.3% (active)
COc1ccc(N(Cc2ccc(N(C)C)cc2)C(=O)c2ccc(S(C)(=O)=O)cc2)cc1	7.56%
COc1ccc(OC)c2sc(NC(=O)C3COc4ccccc4O3)nc12 (stereo not given)	-14.6%
CC(=O)Nc1ccccc1NC(=O)c1cc(C)cc(C)c1	-8.13%
COC(=O)C1=CN(c2ccc(F)c(F)c2)C=C(C(=O)OC)C1c1ccc([N+](=O)[O-])cc1	-9.67%
CCCCCC(=O)N1CCN(S(=O)(=O)c2ccc3c(c2)OCCCO3)CC1	0.168%
O=C(Nc1ccn(Cc2ccccc2F)n1)c1ccc(COc2ccc(Cl)cc2Cl)o1	8.53%
CC(C)NC(=O)/C(C#N)=C\c1ccc(N(C)C)c(Br)c1	-4.03%
COc1ccc(SCCN2CCN(CC(C)C)CCC2=O)cc1	5.29%
CCOC(=O)C1CCN(S(=O)(=O)c2ccc3c(c2)N(C(C)=O)CCO3)CC1	-1.03%

SMILES	inhibition
O=C(NCC1CCCO1)c1cc2c(s1)CCCC2 (stereo not given)	0.761%
CSc1cccc(NC(=O)CSc2ccccc2)c1	-14.5%
Oc1c(Cl)cc(Cl)c(Cl)c1Cc1c(O)c(Cl)cc(Cl)c1Cl	28.5%
CC(C)CCNC(=O)c1ccc2c(Cl)c3c(nc2c1)CCC3	81.1% (active)
C=CCn1c(C)cc(C2=NNC(=NCC)SC2)c1C	91.5% (active)
C#CCOCCOCCOCCNc1nc(N2CCN(C(=O)[C@H](CCCN=C(N)N)n3cc(C(N)[C@@H](C)CC)nn3)CC2)nc(N2CCN(C(=O)[C@H](CO)n3cc([C@@H](N)C(C)C)nn3)CC2)n1 (stereo not given in full)	5.69%
CCC(C(=O)Nc1ncccn1)(C(F)(F)F)C(F)(F)F	2.16%
Cc1cccc(C)c1NC(=O)CNC(=O)c1ccc2c(c1)OCCO2	-10.7%
O=C(c1ccc(S(=O)(=O)c2ccccc2)cc1)N1CCCCCC1	-5.04%
COc1ccc(NS(=O)(=O)c2cc(C(=O)Nc3ccccc3C(=O)O)ccc2C)cc1	-12.1%
Cc1onc(C(=O)Nc2ccc3c(c2)OCO3)c1[N+](=O)[O-]	-9.15%
COc1cc(C#Cc2ccc3cc(CCCO)oc(=O)c3c2)cc(OC)c1	69.6% (active)
Cc1cccc(NC(=O)c2ccc3ccccc3n2)n1	61.5% (active)
Cc1[nH]n(C)c(=O)c1N=Nc1ccc(S(C)(=O)=O)cc1	-4.34%
Cn1c(Cn2nnc3ccccc32)nnc1SCC(=O)c1ccccc1F	0%
CCCCN1Cc2c(nc3cc(-c4ccccc4)[nH]n3c2=O)C1=O	1.85%
COc1ccc(C(=O)O/N=C(\N)c2ccccn2)cc1[N+](=O)[O-]	-12%
O=C(NCCCN1CCCC1=O)C(=O)NCC1OCCN1S(=O)(=O)c1ccc(Br)cc1 (stereo not given)	-0.009%
COc1ccccc1N=C(C)C1=C(O)COC1=O	-4.5%
Oc1ccc(N=Nc2nccs2)c(O)c1	72.7% (active)
O=C(OCC(=O)N1CCN(c2ccccc2)CC1)c1ccc([N+](=O)[O-])s1	58.1% (active)
Cc1cc(C)nc(NC(=O)c2cccc([N+](=O)[O-])c2)c1	-2.37%
CCc1cc(CNC(=O)CC2C(=O)NCCN2CC2CCCCC2)on1 (stereo not given)	-2.78%
